{
  "source": "PubChem BioAssay (NCATS)",
  "note": "Records with an inconclusive call do not appear. Activity calls are given as the source filed them. Calls come from the whole dose curve. % is set by controls: 0 for no effect and ±100 for the full control effect.",
  "data": [
    {"assay": "Primary qHTS for Huh7 cytotoxicity: counterscreen for inhibitors of MERS-S pseudotyped particle cell entry (AID 1479147)", "conditions": "cell viability read-out; series mostly up to 57.1 µM; activity change, negative = cytotoxicity: at the top concentration", "values": [
      {"smiles": "CC(CC(c1ccccc1)c1ccccc1)NC(C)(C)C", "note": "(configuration not stated)", "outcome": "inactive"},
      {"smiles": "CCCCCCCCCC(=O)OCCN1CCN(CCCN2c3ccccc3Sc3ccc(C(F)(F)F)cc32)CC1", "activity change, negative = cytotoxicity": "-15.9% (inactive)"},
      {"smiles": "CC(=O)O[C@]1(C(C)=O)CC[C@H]2[C@@H]3C=C(C)C4=CC(=O)CC[C@@H]4[C@H]3CC[C@@]21C", "activity change, negative = cytotoxicity": "-8.91% (inactive)"},
      {"smiles": "C=Cc1c(C)c2cc3nc(cc4[nH]c(cc5nc(cc1[nH]2)C(C)=C5CCC(=O)O)c(CCC(=O)OC)c4C)[C@@]1(C)C3=CC=C(C(=O)OC)[C@@H]1C(=O)OC", "outcome": "inactive"},
      {"smiles": "COC(=O)N[C@H](C(=O)N1CCC[C@H]1c1ncc(-c2ccc(-c3ccc(-c4cnc([C@@H]5CCCN5C(=O)[C@@H](NC(=O)OC)C(C)C)[nH]4)cc3)cc2)[nH]1)C(C)C", "activity change, negative = cytotoxicity": "-6.88% (inactive)"},
      {"smiles": "CCCN1C[C@H](C)[C@@H](O)[C@](C)(O)[C@@H](CC)OC(=O)[C@H](C)[C@@H](O[C@H]2C[C@@](C)(OC)[C@@H](O)[C@H](C)O2)C(C)[C@@H](O[C@@H]2O[C@H](C)C[C@H](N(C)C)[C@H]2O)[C@](C)(O)C[C@H]1C", "note": "(some centres not stated)", "outcome": "inactive"},
      {"smiles": "CCN1CCC(=C2c3ccccc3CCc3ccccc32)C1C", "note": "(configuration not stated)", "outcome": "inactive"},
      {"smiles": "COc1c(-c2ccc3cc(NS(C)(=O)=O)ccc3c2)cc(-n2ccc(=O)[nH]c2=O)cc1C(C)(C)C", "outcome": "inactive"},
      {"smiles": "CCN1CCN(Cc2ccc(Nc3ncc(F)c(-c4cc(F)c5nc(C)n(C(C)C)c5c4)n3)nc2)CC1", "outcome": "inactive"},
      {"smiles": "Cc1cc(-n2c(=O)[nH]c(=O)n(C)c2=O)ccc1Oc1ccc(SC(F)(F)F)cc1", "outcome": "inactive"},
      {"smiles": "OC(CCN1CCCCC1)(c1ccccc1)C1CCCC1", "note": "(configuration not stated)", "outcome": "inactive"},
      {"smiles": "CC(C)C[C@H]1C(=O)O[C@H](Cc2ccc(N3CCOCC3)cc2)C(=O)N(C)[C@@H](CC(C)C)C(=O)O[C@H](C)C(=O)N(C)[C@@H](CC(C)C)C(=O)O[C@H](Cc2ccc(N3CCOCC3)cc2)C(=O)N(C)[C@@H](CC(C)C)C(=O)O[C@H](C)C(=O)N1C", "outcome": "inactive"}
    ]},
    {"assay": "Primary qHTS for Vero E6 cytotoxicity: counterscreen for inhibitors of SARS-S pseudo-typed particle cell entry (AID 1479150)", "conditions": "cell viability; series mostly up to 57.1 µM; activity change, negative = cytotoxicity: at the top concentration", "values": [
      {"smiles": "Cc1cncc(CN2CCC(=C3c4ccc(Cl)cc4CCc4cccnc43)CC2)c1", "outcome": "inactive"},
      {"smiles": "CC(C)[C@H]1C(=O)N[C@@H](CCCN=C(N)N)C(=O)NCC(=O)N[C@@H](CC(=O)O)C(=O)N[C@H](Cc2ccccc2)C(=O)N1C", "activity change, negative = cytotoxicity": "-21.1% (inactive)"},
      {"smiles": "O=C1[C@@H]2[C@H]3CC[C@H](C3)[C@@H]2C(=O)N1C[C@@H]1CCCC[C@H]1CN1CCN(c2nsc3ccccc23)CC1", "activity change, negative = cytotoxicity": "1.71% (inactive)"},
      {"smiles": "O=C(CCCN1CCC(C(=O)c2ccc(F)cc2)CC1)c1ccc(F)cc1", "activity change, negative = cytotoxicity": "4.96% (inactive)"},
      {"smiles": "CC[C@@H](C(=O)[C@@H](C)[C@@H](O)[C@H](C)CCc1ccc(C)c(O)c1C(=O)O)[C@H]1O[C@](CC)([C@H]2CC[C@](O)(CC)[C@H](C)O2)C[C@@H]1C", "activity change, negative = cytotoxicity": "1.59% (inactive)"},
      {"smiles": "C=CC[C@@H]1/C=C(\\C)C[C@H](C)C[C@H](OC)[C@H]2O[C@@](O)(C(=O)C(=O)N3CCCC[C@H]3C(=O)O[C@H](/C(C)=C/[C@@H]3CC[C@@H](O)[C@H](OC)C3)[C@H](C)[C@@H](O)CC1=O)[C@H](C)C[C@@H]2OC", "outcome": "inactive"},
      {"smiles": "CC(Cc1ccc(O)c(O)c1)C(C)Cc1ccc(O)c(O)c1", "note": "(configuration not stated)", "activity change, negative = cytotoxicity": "2.33% (inactive)"},
      {"smiles": "CCCCCCC(COC(=O)c1cccnc1)(COC(=O)c1cccnc1)COC(=O)c1cccnc1", "activity change, negative = cytotoxicity": "-11.3% (inactive)"},
      {"smiles": "CC[C@@H]1/C=C(\\C)C[C@H](C)C[C@H](OC)[C@H]2O[C@@](O)(C(=O)C(=O)N3CCCC[C@H]3C(=O)O[C@H](/C(C)=C/[C@@H]3CC[C@H](Cl)[C@H](OC)C3)[C@H](C)[C@@H](O)CC1=O)[C@H](C)C[C@@H]2OC", "outcome": "inactive"},
      {"smiles": "CCOC(=O)Oc1c(OC)cc(C(=O)O[C@@H]2C[C@@H]3CN4CCc5c([nH]c6cc(OC)ccc56)[C@H]4C[C@@H]3[C@H](C(=O)OC)[C@H]2OC)cc1OC", "outcome": "inactive"},
      {"smiles": "CC(C)C[C@H]1C(=O)N2CCC[C@H]2[C@]2(O)O[C@](NC(=O)[C@@H]3C=C4c5cccc6[nH]c(Br)c(c56)CC4N(C)C3)(C(C)C)C(=O)N12", "note": "(some centres not stated)", "outcome": "inactive"},
      {"smiles": "CNS(=O)(=O)CC1CCC(N(C)c2ncnc3[nH]ccc23)CC1", "note": "(configuration not stated)", "outcome": "inactive"},
      {"smiles": "CC(CN(C)C)CN1c2ccccc2Sc2ccc(C(F)(F)F)cc21", "note": "(configuration not stated)", "activity change, negative = cytotoxicity": "-1.9% (inactive)"},
      {"smiles": "COc1cc2c(cc1OC)[C@H]1C[C@@H](OC(=O)[C@@H](N)C(C)C)[C@H](CC(C)C)CN1CC2", "outcome": "inactive"},
      {"smiles": "CC(CN1c2ccccc2Sc2cccnc21)N(C)C", "note": "(configuration not stated)", "outcome": "inactive"},
      {"smiles": "CC(=O)c1ccc2c(c1)N(CCCN1CCN(CCO)CC1)c1ccccc1S2", "activity change, negative = cytotoxicity": "-9.12% (inactive)"},
      {"smiles": "Cc1ccc(C2(O)CCN(CCCC(=O)c3ccc(F)cc3)CC2)cc1", "activity change, negative = cytotoxicity": "0.887% (inactive)"},
      {"smiles": "CO[C@H]1/C=C\\O[C@@]2(C)Oc3c(C)c(O)c4c(O)c(c5c(c4c3C2=O)=NC2(CCN(CC(C)C)CC2)N=5)NC(=O)/C(C)=C\\C=C/[C@H](C)[C@H](O)[C@@H](C)[C@@H](O)[C@@H](C)[C@H](OC(C)=O)[C@@H]1C", "activity change, negative = cytotoxicity": "-1.95% (inactive)"},
      {"smiles": "[2H]C([2H])([2H])C(O)([C@@H](C)/C=C/[C@@H](C)[C@H]1CC[C@H]2/C(=C/C=C3C[C@@H](O)C[C@H](O)C3)CCC[C@]12C)C([2H])([2H])[2H]", "outcome": "inactive"},
      {"smiles": "CC(C)(C)NCC(O)COc1ccccc1C1CCCC1", "note": "(configuration not stated)", "outcome": "inactive"},
      {"smiles": "O=C(O)c1ccc2nc(-c3cc(Cl)cc(Cl)c3)oc2c1", "outcome": "inactive"},
      {"smiles": "CCCCCCCCCC(=O)OCCN1CCN(CC/C=C2\\c3ccccc3Sc3ccc(C(F)(F)F)cc32)CC1", "outcome": "inactive"},
      {"smiles": "CCC1OC(=O)[C@H](C)C(=O)[C@H](C)[C@@H](OC2O[C@H](C)C[C@H](N(C)C)[C@H]2O)[C@](C)(OC)C[C@@H](C)C(=O)[C@@H](C)[C@@H]2N(CCCCn3cnc(-c4cccnc4)c3)C(=O)O[C@]12C", "note": "(some centres not stated)", "activity change, negative = cytotoxicity": "4.32% (inactive)"},
      {"smiles": "O=C1CSC2(CCN(CCCN3c4ccccc4Sc4ccc(Cl)cc43)CC2)N1", "outcome": "inactive"},
      {"smiles": "CC[C@@H](C)[C@H]1O[C@]2(CC[C@@H]1C)C[C@@H]1C[C@@H](C/C=C(\\C)[C@@H](O[C@H]3C[C@H](OC)[C@@H](O[C@H]4C[C@H](OC)[C@@H](O)[C@H](C)O4)[C@H](C)O3)[C@@H](C)/C=C/C=C3\\CO[C@@H]4[C@H](O)C(C)=C[C@@H](C(=O)O1)[C@]34O)O2", "activity change, negative = cytotoxicity": "-20.5% (inactive)"},
      {"smiles": "Cc1cnc(C(=O)N[C@H]2CCCCC/C=C\\[C@H]3C[C@@]3(C(=O)NS(=O)(=O)C3CC3)NC(=O)[C@@H]3C[C@@H](Oc4nc5ccccc5c5ccccc45)CN3C2=O)cn1", "activity change, negative = cytotoxicity": "1.76% (inactive)"},
      {"smiles": "CCCCCCCCCC(=O)NO", "activity change, negative = cytotoxicity": "4.06% (inactive)"},
      {"smiles": "OC[C@H]1NC[C@H](O)[C@@H](O)[C@@H]1O", "activity change, negative = cytotoxicity": "-2.38% (inactive)"},
      {"smiles": "CC(CC(c1ccccc1)c1ccccc1)NC(C)(C)C", "note": "(configuration not stated)", "outcome": "inactive"},
      {"smiles": "CCCCCCCCCC(=O)OCCN1CCN(CCCN2c3ccccc3Sc3ccc(C(F)(F)F)cc32)CC1", "outcome": "inactive"},
      {"smiles": "CC(=O)O[C@]1(C(C)=O)CC[C@H]2[C@@H]3C=C(C)C4=CC(=O)CC[C@@H]4[C@H]3CC[C@@]21C", "activity change, negative = cytotoxicity": "0.257% (inactive)"},
      {"smiles": "C=Cc1c(C)c2cc3nc(cc4[nH]c(cc5nc(cc1[nH]2)C(C)=C5CCC(=O)O)c(CCC(=O)OC)c4C)[C@@]1(C)C3=CC=C(C(=O)OC)[C@@H]1C(=O)OC", "activity change, negative = cytotoxicity": "3.98% (inactive)"},
      {"smiles": "COC(=O)N[C@H](C(=O)N1CCC[C@H]1c1ncc(-c2ccc(-c3ccc(-c4cnc([C@@H]5CCCN5C(=O)[C@@H](NC(=O)OC)C(C)C)[nH]4)cc3)cc2)[nH]1)C(C)C", "outcome": "inactive"},
      {"smiles": "CCCN1C[C@H](C)[C@@H](O)[C@](C)(O)[C@@H](CC)OC(=O)[C@H](C)[C@@H](O[C@H]2C[C@@](C)(OC)[C@@H](O)[C@H](C)O2)C(C)[C@@H](O[C@@H]2O[C@H](C)C[C@H](N(C)C)[C@H]2O)[C@](C)(O)C[C@H]1C", "note": "(some centres not stated)", "activity change, negative = cytotoxicity": "3.28% (inactive)"},
      {"smiles": "CCN1CCC(=C2c3ccccc3CCc3ccccc32)C1C", "note": "(configuration not stated)", "activity change, negative = cytotoxicity": "4.6% (inactive)"},
      {"smiles": "COc1c(-c2ccc3cc(NS(C)(=O)=O)ccc3c2)cc(-n2ccc(=O)[nH]c2=O)cc1C(C)(C)C", "outcome": "inactive"},
      {"smiles": "CCN1CCN(Cc2ccc(Nc3ncc(F)c(-c4cc(F)c5nc(C)n(C(C)C)c5c4)n3)nc2)CC1", "outcome": "inactive"},
      {"smiles": "Cc1cc(-n2c(=O)[nH]c(=O)n(C)c2=O)ccc1Oc1ccc(SC(F)(F)F)cc1", "activity change, negative = cytotoxicity": "-0.243% (inactive)"},
      {"smiles": "OC(CCN1CCCCC1)(c1ccccc1)C1CCCC1", "note": "(configuration not stated)", "activity change, negative = cytotoxicity": "2.05% (inactive)"},
      {"smiles": "CC(C)C[C@H]1C(=O)O[C@H](Cc2ccc(N3CCOCC3)cc2)C(=O)N(C)[C@@H](CC(C)C)C(=O)O[C@H](C)C(=O)N(C)[C@@H](CC(C)C)C(=O)O[C@H](Cc2ccc(N3CCOCC3)cc2)C(=O)N(C)[C@@H](CC(C)C)C(=O)O[C@H](C)C(=O)N1C", "outcome": "inactive"}
    ]}
  ]
}
